Laboratory results as given in PubChem BioAssay.
Calls of active or inactive are those of the source. Unless noted, the rule behind the calls is not given here.

Legend:
[1] = resazurin metabolic signal in HepG2 cells – cell-based, resazurin fluorescence, 24 h, PK04 Diversity Set, profiling panel (AID 1172); settings: HepG2 viability, higher = more signal
[2] = budding yeast growth changes without added modifier – OD600, strain BY4716, 24 h, basal condition, primary screen (AID 1173); settings: S. cerevisiae BY4716 growth, OD600, 24 h; higher = more signal, called active from +8 up or from −8 down
[3] = viability profiling in MM1S myeloma cells – cell-based, resazurin fluorescence, basal, 24 h, PK04 Diversity Set, profiling panel (AID 1174); settings: higher = more signal, called active from +8 up or from −8 down;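 note: MM1S multiple myeloma cell line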
[4] = biological target: Dihydroorotate dehydrogenase (quinone), mitochondrial (Plasmodium falciparum (isolate 3D7)) (UniProt Q08210); assay: inhibition of P. falciparum DHODH – biochemical, C-terminal His tag, absorbance 600 nm, primary screen (AID 1175); settings: PfDHODH enzyme, DCIP absorbance 600 nm; higher = more signal, called active from +8 up or from −8 down;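 note: recombinant parasite enzyme with a five histidine tag at its C terminus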
Sequence of Dihydroorotate dehydrogenase (quinone), mitochondrial (Plasmodium falciparum (isolate 3D7)) (Q08210 whole entry, looked up): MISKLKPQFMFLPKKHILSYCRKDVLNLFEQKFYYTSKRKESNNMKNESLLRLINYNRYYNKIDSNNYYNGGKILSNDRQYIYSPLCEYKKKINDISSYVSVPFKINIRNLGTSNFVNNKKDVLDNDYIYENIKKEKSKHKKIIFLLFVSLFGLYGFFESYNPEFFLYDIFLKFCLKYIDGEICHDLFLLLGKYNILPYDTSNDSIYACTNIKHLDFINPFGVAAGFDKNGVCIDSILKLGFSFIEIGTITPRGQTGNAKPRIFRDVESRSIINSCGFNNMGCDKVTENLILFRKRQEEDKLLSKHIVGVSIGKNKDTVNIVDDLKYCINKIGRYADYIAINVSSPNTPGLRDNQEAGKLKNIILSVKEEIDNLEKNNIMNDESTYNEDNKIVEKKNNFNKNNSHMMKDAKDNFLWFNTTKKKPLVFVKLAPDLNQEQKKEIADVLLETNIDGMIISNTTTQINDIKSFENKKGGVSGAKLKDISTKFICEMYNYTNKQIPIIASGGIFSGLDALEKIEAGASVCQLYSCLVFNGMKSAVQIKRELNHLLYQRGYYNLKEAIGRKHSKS

[5] = growth modulation of vineyard yeast isolate – strain RM11-1a, OD600, basal, 24 h, primary screen (AID 1177);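 note: cultures grown under basal conditions with no added stressor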; settings: S. cerevisiae RM11-1a growth, OD600, 24 h; higher = more signal, called active from +8 up or from −8 down
[6] = growth of efflux-deficient E. coli DRC39 – strain DRC39, OD650, 24 h, E. coli filamentation inducers, primary screen (AID 1178);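 note: growth measured as culture turbidity by optical density at 650 nm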; settings: E. coli DRC39 acrAB, higher = more signal, called active from +8 up or from −8 down
[7] = growth of efflux-deficient E. coli DRC39 – strain DRC39, OD650, 48 h, E. coli filamentation inducers, primary screen (AID 1179);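 note: screen aims at cell division blockers that make cells filament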; settings: E. coli DRC39 delta-acrAB growth, higher = more signal, called active from +8 up or from −8 down
[8] = viability profiling in RPMI8226 myeloma cells – cell-based, resazurin fluorescence, basal, 24 h, PK04 Diversity Set, profiling panel (AID 1180); settings: higher = more signal;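 note: RPMI8826 multiple myeloma cell line at 5000 cells per well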
[9] = biological target: E3 ubiquitin-protein ligase XIAP (Homo sapiens) (UniProt P98170); assay: small molecules binding XIAP protein – biophysical, small-molecule microarray, fluorescence 635 nm, primary screen (AID 1181); settings: higher = more signal;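 note: score merges 667 nm emission and signal to noise over triplicate slides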
Sequence of E3 ubiquitin-protein ligase XIAP (Homo sapiens) (P98170 whole entry, looked up, the tested form may be a part): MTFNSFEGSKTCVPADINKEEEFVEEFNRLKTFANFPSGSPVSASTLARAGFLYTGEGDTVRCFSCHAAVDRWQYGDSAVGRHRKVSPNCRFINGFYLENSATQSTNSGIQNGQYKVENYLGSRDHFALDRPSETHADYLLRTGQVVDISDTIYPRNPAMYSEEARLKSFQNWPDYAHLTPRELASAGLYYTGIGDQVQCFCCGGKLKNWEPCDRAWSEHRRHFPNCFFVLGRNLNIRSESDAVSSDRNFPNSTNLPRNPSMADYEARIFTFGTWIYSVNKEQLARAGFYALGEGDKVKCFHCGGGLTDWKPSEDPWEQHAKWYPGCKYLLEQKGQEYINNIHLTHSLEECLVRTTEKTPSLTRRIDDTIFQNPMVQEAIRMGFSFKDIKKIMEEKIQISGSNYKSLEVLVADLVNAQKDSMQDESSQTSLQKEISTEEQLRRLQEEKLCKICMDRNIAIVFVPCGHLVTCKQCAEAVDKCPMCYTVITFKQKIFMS

[10] = tested on: XIP peptide (Xip251-270) binding; assay: XIP fragment 251-270 binding compounds – biochemical, small-molecule microarray, fluorescence 635/667 nm, 0.1 µg/mL protein, primary screen (AID 1182); settings: fluorescent protein binding, 635 nm, higher = more signal, called active from +8 up or from −8 down
XIP peptide (Xip251-270) = assay: compounds binding XIP fragment 251-270 – biochemical, small-molecule microarray, fluorescence 635/667 nm, 0.5 µg/mL protein, primary screen (AID 1183); settings: fluorescence 635 nm, higher = more signal
[11] = blood-stage malaria parasite viability loss – strain 3D7, DAPI fluorescence, 100 nL, primary screen (AID 1184);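 note: parasites grown inside human red blood cells in medium with human serum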; settings: P. falciparum 3D7 growth, 3 d, higher = more signal
[12] = biological target: Homeobox protein Hox-A13 (Mus musculus) (UniProt Q62424); assay: disruptors of Hoxa13 oligonucleotide interaction – biochemical, fluorescence polarization, labeled oligonucleotide, primary screen (AID 1185); settings: Hoxa13:DNA binding, 15 min, higher = more signal, called active from +8 up or from −8 down
Sequence of Homeobox protein Hox-A13 (Mus musculus) (Q62424 whole entry, looked up): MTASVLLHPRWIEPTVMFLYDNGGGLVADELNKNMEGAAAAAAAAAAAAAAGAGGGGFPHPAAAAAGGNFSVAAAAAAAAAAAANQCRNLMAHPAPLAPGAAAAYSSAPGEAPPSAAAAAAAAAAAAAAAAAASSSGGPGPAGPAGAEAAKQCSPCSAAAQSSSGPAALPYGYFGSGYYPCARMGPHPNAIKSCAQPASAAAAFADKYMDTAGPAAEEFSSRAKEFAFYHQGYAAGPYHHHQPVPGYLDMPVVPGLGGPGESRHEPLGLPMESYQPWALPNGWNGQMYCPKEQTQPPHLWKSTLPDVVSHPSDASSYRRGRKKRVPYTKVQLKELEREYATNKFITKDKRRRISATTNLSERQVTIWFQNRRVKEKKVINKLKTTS

[13] = blockers of DNA damage checkpoint Chk1 activation – imaging, HeLa, hydroxyurea, phospho-Chk1 antibody, percent positive cells, primary screen (AID 1186); settings: hydroxyurea-induced phospho-Chk1 immunofluorescence imaging, higher = more signal
[14] = blockers of DNA damage checkpoint Chk1 activation – imaging, HeLa, hydroxyurea, phospho-Chk1 nuclear intensity, primary screen (AID 1187); settings: hydroxyurea-induced phospho-Chk1 immunofluorescence imaging, higher = more signal

SMILES	z-score [1]	z-score [2]	z-score [3]	composite z-score [4]	z-score [5]	z-score [6]	z-score [7]	z-score [8]	composite z-score [9]	composite z-score [10]	composite z-score (XIP peptide (Xip251-270))	z-score [11]	z-score [12]	z-score [13]	z-score [14]
Cc1ccc(N2C(=O)c3ccccc3[C@](C)(C(=O)O)[C@@H]2c2ccc(CO)cc2)nc1	0.522	-0.0489 (inactive)	1.28 (inactive)	0.217 (inactive)	0.826 (inactive)	0.826 (inactive)	0.396 (inactive)	1.27	-0.0641	-0.235 (inactive)	-1.16	-0.63	-0.0226 (inactive)	0.153 (inactive)	0.522 (inactive)
C=C[C@H](OC)[C@@H](OC(=O)Nc1ccc(SC)cc1)c1ccc(OC)c(O)c1	1.06	-1.14 (inactive)	0.7 (inactive)	-0.768 (inactive)	-1.55 (inactive)	1.51 (inactive)	1.93 (inactive)	0.933	-0.0773	0.241 (inactive)	0.0001	-0.549	-2.82 (inactive)	-0.439 (inactive)	0.136 (inactive)
C=C(CCCC)C(=O)CC[C@@H](OC(=O)c1cccnc1)c1cccc(OCCO)c1	0.147	-1.41 (inactive)	-4.18 (inactive)	-1.57 (inactive)	0.0831 (inactive)	1.24 (inactive)	0.543 (inactive)	-4.13	-0.104	1.48 (inactive)	0.702	-2.81	-3.79 (inactive)	-0.279 (inactive)	-0.326 (inactive)
O=C(NCc1ccccc1)[C@@]1(CCS(=O)(=O)c2ccccc2)COC(c2ccc(OCCCO)cc2)=N1	0.929	0.0648 (inactive)	-0.12 (inactive)	-0.297 (inactive)	1.52 (inactive)	2.95 (inactive)	1.9 (inactive)	-0.0092	0.272	1.13 (inactive)	0.881	-2.26	-4.72 (inactive)	-0.712 (inactive)	-0.464 (inactive)
CO[C@H]1O[C@H](CO)[C@@H](OC(=O)CCc2ccccc2)[C@@H]2OC(=O)[C@H](Cc3cccc(Br)c3)C/C=C/C[C@@H](Cc3cccc(Br)c3)C(=O)O[C@@H]12	1.13	-3.87 (inactive)	1.5 (inactive)	-0.578 (inactive)	-4.01 (inactive)	1.41 (inactive)	1.14 (inactive)	1.45	0.0356	0.0304 (inactive)	-0.107	-1.84	-2.42 (inactive)	-0.962 (inactive)	-1.1 (inactive)
CC(C)N1CC=CC23O[C@@H]4/C=C\CCCOC(=O)C4[C@H]2C(=O)N(CCCCCO)[C@@H]3C1=O (stereo not given in full)	0.46	-1.08 (inactive)	1.35 (inactive)	0.623 (inactive)	-0.354 (inactive)	1.26 (inactive)	1.29 (inactive)	1.13	0.973	-0.301 (inactive)	-1.95	-0.426	-4.61 (inactive)	-0.261 (inactive)	-0.128 (inactive)
CO[C@H]1O[C@H](CO)[C@@H](OC(=O)Nc2ccccc2)[C@H](OC(=O)Nc2ccc3c(c2)OCO3)[C@@H]1OC(=O)Nc1ccc2c(c1)OCO2	-0.667	-0.0273 (inactive)	0.238 (inactive)	-0.167 (inactive)	1.21 (inactive)	1.84 (inactive)	0.228 (inactive)	-0.365	0.136	2.23 (inactive)	0.863	-1.9	-9.6 (active)	0.149 (inactive)	0.121 (inactive)
C=CC[C@]1(C(=O)O)N=C(c2ccc(OCCCO)cc2)O[C@H]1c1ccccc1	0.734	-2.31 (inactive)	1.63 (inactive)	1.51 (inactive)	0.344 (inactive)	2.94 (inactive)	1.25 (inactive)	1.77	0.109	1.81 (inactive)	0.615	-1.63	-4.1 (inactive)	-0.0836 (inactive)	0.409 (inactive)
O=C(CS)NCCCCCNC(=O)[C@H]1C[C@H]2C(=O)N[C@@H](Cc3ccccc3)C(=O)N2[C@H]1c1ccc(O)cc1	0.0833	0.359 (inactive)	1.19 (inactive)	0.44 (inactive)	0.895 (inactive)	0.394 (inactive)	0.102 (inactive)	0.833	0.0123	0.818 (inactive)	-0.072	-0.0713	-2.65 (inactive)	-0.319 (inactive)	0.637 (inactive)
CC(C)[Si](OCCCNS(=O)(=O)c1ccc(Br)cc1)(C(C)C)C(C)C	1.49	-1.79 (inactive)	0.766 (inactive)	0.0026 (inactive)	-2.85 (inactive)	2.79 (inactive)	2.3 (inactive)	-1.26	-0.18	-0.0972 (inactive)	0.195	-1.12	-0.361 (inactive)	-0.672 (inactive)	-1.01 (inactive)
CN(C)CCCC[C@@H]1NC(=O)[C@@H]2C[C@H](C(=O)NCCCCCNC(=O)CS)[C@H](c3ccc(O)cc3)N2C1=O	-0.23	-0.312 (inactive)	1.01 (inactive)	-1.38 (inactive)	-1.13 (inactive)	0.964 (inactive)	0.809 (inactive)	0.975	0.104	0.207 (inactive)	-0.279	0.386	-0.848 (inactive)	-0.205 (inactive)	-0.456 (inactive)
COCCCNC(=O)[C@@]1(Sc2ccc(C)cc2)CC(=O)N(Cc2cc(C(F)(F)F)cc(C(F)(F)F)c2)[C@@H]1c1ccc(CO)cc1I	-0.125	-3.95 (inactive)	-2.01 (inactive)	-0.625 (inactive)	-2.16 (inactive)	0.818 (inactive)	0.328 (inactive)	-1.2	0.0425	-0.291 (inactive)	-0.413	-0.709	-1.21 (inactive)	0.007 (inactive)	0.283 (inactive)
CCOC(=O)[C@H]1C/C=C/C[C@H](C(=O)OCC)C(=O)O[C@H]2[C@@H](OC)O[C@H](CO)[C@@H](OC(=O)Nc3ccc(Br)cc3)[C@@H]2OC1=O	-6.68	-1.68 (inactive)	-9.26 (active)	-1.48 (inactive)	0.424 (inactive)	1.65 (inactive)	1.93 (inactive)	-7.26	0.0223	0.709 (inactive)	0.867	-1.85	-0.239 (inactive)	-0.181 (inactive)	-0.26 (inactive)
Cc1ccc(S(=O)(=O)c2cc3oc2CC[C@@H](CO)NC(=O)N(C)Cc2cn(nn2)C[C@H](Cc2ccccc2)NC3=O)cc1	1.02	-2.64 (inactive)	1.42 (inactive)	0.164 (inactive)	0.288 (inactive)	1.74 (inactive)	1.3 (inactive)	1.03	0.0975	-0.126 (inactive)	-0.612	-0.746	-4.42 (inactive)	-0.131 (inactive)	-0.0334 (inactive)
CC(C)(C)OC(=O)CC[C@]1(C(=O)NCCN2CCOCC2)N=C(c2ccc(OCCCO)cc2)O[C@H]1c1ccccc1CN=[N+]=[N-]	-0.0646	-1.56 (inactive)	1.07 (inactive)	-0.114 (inactive)	-1.36 (inactive)	1.16 (inactive)	0.277 (inactive)	1.38	0.564	1.16 (inactive)	0.58	-0.867	-4.75 (inactive)	-0.593 (inactive)	-0.6 (inactive)
CC(=O)NCCCC[C@@H]1NC(=O)[C@@H]2C[C@H](C(=O)NCCCCCCN(C)C)[C@H](c3ccc(O)cc3)N2C1=O	0.478	-0.574 (inactive)	1.12 (inactive)	0.266 (inactive)	0.662 (inactive)	0.325 (inactive)	0.249 (inactive)	0.912	0.103	1.9 (inactive)	0.852	-0.289	-0.0113 (inactive)	0.313 (inactive)	0.54 (inactive)
O=C1OCC=C[C@H]2OC34C=CCN(Cc5ccccc5)C(=O)[C@H]3N(CCCCCO)C(=O)[C@@H]4[C@@H]12 (stereo not given in full)	-0.399	-0.693 (inactive)	0.238 (inactive)	-0.0022 (inactive)	-0.512 (inactive)	1.77 (inactive)	1.22 (inactive)	0.58	0.101	0.211 (inactive)	-0.85	-1.99	-3.21 (inactive)	0.729 (inactive)	0.0912 (inactive)
C[C@]1(C(=O)NCc2ccccc2)c2ccccc2C(=O)N(Cc2cc(C(F)(F)F)cc(C(F)(F)F)c2)[C@H]1c1ccc(CO)cc1	-0.331	-1.35 (inactive)	0.865 (inactive)	-1.4 (inactive)	-2.4 (inactive)	1.04 (inactive)	0.528 (inactive)	1.12	-0.177	1.03 (inactive)	-0.105	-1.61	-1.78 (inactive)	-1.45 (inactive)	-2.06 (inactive)
O=C1OCCC=C[C@H]2OC34C=CCN(Cc5ccccc5)C(=O)[C@H]3N(CCO)C(=O)[C@@H]4C12 (stereo not given in full)	-0.21	-1.5 (inactive)	0.768 (inactive)	-1.19 (inactive)	-2.28 (inactive)	1.27 (inactive)	0.627 (inactive)	0.47	-0.569	-0.525 (inactive)	-1.24	-1.92	-2.7 (inactive)	-0.618 (inactive)	-0.732 (inactive)
CN(C)CCCC[C@@H]1NC(=O)[C@@H]2C[C@H](C(=O)O)[C@H](c3ccc(O)cc3)N2C1=O	-1.15	-0.976 (inactive)	1.2 (inactive)	-0.621 (inactive)	-0.422 (inactive)	0.994 (inactive)	-0.0998 (inactive)	0.493	0.101	0.646 (inactive)	0.386	-1.35	2.19 (inactive)	0.317 (inactive)	0.448 (inactive)
